Measurements reported in PubChem BioAssay (EPA / NIEHS).
Inconclusive results are not listed. Active and inactive are the calls of the source. The calls were made as follows, unless noted: active = hit-call score of the fitted dose curve at least 0.9, where 1 is the maximum; inactive = score below 0.9.

What was measured:
[1] = BSK_SAg_PBMCCytotoxicity: PBMC Cytotoxicity Assessment in the BioMAP Diversity Plus: SAg Assay (AID 2283093); details: primary human HUVEC with PBMC;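 also: PBMC viability measured as Alamar Blue reduction fluorescence at 546/580 nm; fitted both ways against DMSO so a hit may be loss or gain of signal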;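 as to AC50: PBMC superantigen activated with SEB plus TSST-1 one hour after compound addition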
Procedure, shortened: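 Alamar Blue reduction (6 h, 546/580 nm) reports PBMC cytotoxicity after 90 h superantigen activation (SEB, TSST-1; 20 ng/mL final each) with 1 h compound pre-treatment. Gain or loss of signal fitted versus DMSO.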

[2] = BSK_SAg_Proliferation: Cell Proliferation Assessment in the BioMAP Diversity Plus: SAg Assay (AID 2283095); details: primary human HUVEC with PBMC;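 also: relative cell number as total protein by SRB absorbance in sub-confluent culture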
Procedure, shortened: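 Absorbance of sulforhodamine B at 560 nm reports total protein in a human vascular endothelial/PBMC co-culture after 96 h chemical exposure. Gain or loss of signal is fitted in both directions against DMSO.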

[3] = BSK_SAg_SRB: Viability Assessment in the BioMAP Diversity Plus: SAg Assay (AID 2283096); details: primary human HUVEC with PBMC;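 also: cells read one day after compound addition; hits may be either gain or loss of signal compared with DMSO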
Procedure, shortened: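 This overt-cytotoxicity endpoint quantifies protein in human endothelial/PBMC co-cultures at 24 h using SRB absorbance (560 nm) after trichloroacetic acid fixation. Values reflect signal change from the DMSO negative control, fitted bidirectionally.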

[4] = read-out: Interleukin-8 (IL8), CXCL8 (gene 3576); experiment: BSK_SAg_IL8: BioMAP Diversity Plus: SAg Assay for Interleukin-8 (IL8) Biomarker Activity (AID 2283094); details: primary human HUVEC with PBMC; actives raise or lower the signal
Procedure, shortened: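 Chemicals were dosed onto a human endothelial–PBMC co-culture, and IL-8 was quantified by ELISA after 24 h. Both increases and decreases were fitted relative to DMSO.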

[5] = molecular target: Cytochrome P450 2C19 (Homo sapiens) (UniProt P33261); experiment: NVS_ADME_hCYP2C19: NovaScreen (NVS) CYP450-related Enzyme Activity (ADME) Assay for human CYP2C19 (AID 2283113; active = hit-call score of the fitted dose curve at least 0.9, where 1 is the maximum;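 as to AC50: potency for inhibition seen as loss of fluorescent signal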)
Procedure, shortened: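 Fluorescence intensity was measured 1 hour after chemicals were added to insect-cell-derived recombinant CYP2C19 with fluorogenic substrate. Decreased signal versus acetonitrile control was taken as reduced enzyme activity; initial testing used 10 uM in duplicate.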

[6] = molecular target: human Colony Stimulating Factor 1 Receptor (CSF1R), CSF1R (gene 1436) (UniProt P07333); experiment: NVS_ENZ_hCSF1R: NovaScreen (NVS) Enzymatic Assay for human Colony Stimulating Factor 1 Receptor (CSF1R) (AID 2283150; active = hit-call score of the fitted dose curve at least 0.9, where 1 is the maximum)
Chain of human Colony Stimulating Factor 1 Receptor (CSF1R), CSF1R (gene 1436) (P07333 whole entry, looked up): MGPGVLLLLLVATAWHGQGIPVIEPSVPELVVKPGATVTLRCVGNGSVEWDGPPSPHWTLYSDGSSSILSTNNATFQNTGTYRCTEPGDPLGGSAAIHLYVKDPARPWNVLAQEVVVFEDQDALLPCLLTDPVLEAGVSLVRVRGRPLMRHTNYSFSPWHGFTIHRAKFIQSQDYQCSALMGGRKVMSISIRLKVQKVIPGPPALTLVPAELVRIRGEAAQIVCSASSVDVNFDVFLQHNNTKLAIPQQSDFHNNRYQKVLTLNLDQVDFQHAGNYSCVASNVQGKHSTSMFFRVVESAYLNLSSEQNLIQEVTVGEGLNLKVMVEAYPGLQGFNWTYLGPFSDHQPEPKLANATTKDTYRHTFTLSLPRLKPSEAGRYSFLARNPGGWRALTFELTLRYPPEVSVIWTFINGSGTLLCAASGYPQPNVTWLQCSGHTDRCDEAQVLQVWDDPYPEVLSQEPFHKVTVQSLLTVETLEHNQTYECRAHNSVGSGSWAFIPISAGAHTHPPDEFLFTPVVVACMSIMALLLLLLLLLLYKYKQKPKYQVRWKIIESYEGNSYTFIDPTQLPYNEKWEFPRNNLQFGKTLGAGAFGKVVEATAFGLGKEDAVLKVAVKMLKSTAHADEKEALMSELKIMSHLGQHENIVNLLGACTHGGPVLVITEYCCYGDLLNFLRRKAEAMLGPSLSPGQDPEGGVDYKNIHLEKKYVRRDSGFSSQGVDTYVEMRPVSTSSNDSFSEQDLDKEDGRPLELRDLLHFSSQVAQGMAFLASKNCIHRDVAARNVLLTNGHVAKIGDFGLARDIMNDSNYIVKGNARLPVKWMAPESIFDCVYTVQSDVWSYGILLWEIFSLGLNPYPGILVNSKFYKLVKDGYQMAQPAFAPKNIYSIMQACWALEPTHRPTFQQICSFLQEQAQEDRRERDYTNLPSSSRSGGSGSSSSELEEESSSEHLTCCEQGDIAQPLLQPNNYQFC
Procedure, shortened: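 Compounds screened in duplicate at 25 uM, then concentration-response (top 50 uM) for those passing threshold such as 30% inhibition; recombinant CSF1R activity measured 1 h post-dosing via fluorescent substrate/product mobility-shift separation, loss of signal versus DMSO.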

CDK2 (gene 1017) = CDK2 (gene 1017) (UniProt P24941); experiment: NVS_ENZ_hCDK2: NovaScreen (NVS) Enzymatic Assay for human Cyclin-Cependent Kinase 2 (CDK2) (AID 2283144; active = hit-call score of the fitted dose curve at least 0.9, where 1 is the maximum)
Procedure, shortened: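 Compounds screened in duplicate at 25 uM, then in singleton concentration-response to a maximum of 50 uM, against recombinant CDK2; kinase activity read 1 hr after dosing by fluorescence with mobility-shift separation of substrate and product.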

[7] = molecular target: human CYP1A2, CYP1A2 (gene 1544) (UniProt P05177); experiment: NVS_ADME_hCYP1A2: NovaScreen (NVS) CYP450-related Enzyme Activity (ADME) Assay for human CYP1A2 (AID 2283102; active = hit-call score of the fitted dose curve at least 0.9, where 1 is the maximum;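 also: potency for inhibition since loss of fluorescence marks reduced CYP1A2 activity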)
Procedure, shortened: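 rec. hCYP1A2 (insect cells), cell-free; fluorogenic substrate; 0.5 h; FI read. Baseline = acetonitrile; signal loss = inhibition. 10 uM duplicate primary → conc. series for actives.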

[8] = molecular target: human Beta-secretase (BACE), BACE1 (gene 23621) (UniProt P56817); experiment: NVS_ENZ_hBACE: NovaScreen (NVS) Enzymatic Assay for human Beta-secretase (BACE) (AID 2283140; active = hit-call score of the fitted dose curve at least 0.9, where 1 is the maximum;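 also: hits are inhibitors that reduce fluorescent substrate signal versus DMSO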)
Chain of human Beta-secretase (BACE), BACE1 (gene 23621) (P56817 whole entry, looked up): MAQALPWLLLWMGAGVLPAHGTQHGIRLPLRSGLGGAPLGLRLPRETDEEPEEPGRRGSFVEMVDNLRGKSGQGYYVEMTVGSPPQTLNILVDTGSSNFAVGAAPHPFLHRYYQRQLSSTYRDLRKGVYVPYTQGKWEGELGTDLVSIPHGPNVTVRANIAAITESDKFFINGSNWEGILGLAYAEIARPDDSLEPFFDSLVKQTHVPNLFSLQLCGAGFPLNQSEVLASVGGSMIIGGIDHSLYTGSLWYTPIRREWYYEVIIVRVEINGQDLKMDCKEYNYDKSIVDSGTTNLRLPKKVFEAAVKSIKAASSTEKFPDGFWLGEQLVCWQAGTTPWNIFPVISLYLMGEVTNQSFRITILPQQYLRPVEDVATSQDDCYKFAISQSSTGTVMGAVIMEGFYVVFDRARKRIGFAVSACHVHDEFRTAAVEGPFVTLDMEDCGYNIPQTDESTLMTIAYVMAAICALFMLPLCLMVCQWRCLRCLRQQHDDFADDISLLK
Procedure, shortened: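 Fluorescence intensity read-out of protease activity defines this endpoint; signal loss relative to DMSO baseline marks inhibition. Recombinant enzyme from SF9 cells, cell-free format, 1 h exposure. Single-concentration duplicate screen (25 uM) precedes concentration-series follow-up.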

[9] = molecular target: human CYP2D6, CYP2D6 (gene 1565) (UniProt P10635); experiment: NVS_ADME_hCYP2D6: NovaScreen (NVS) CYP450-related Enzyme Activity (ADME) Assay for human CYP2D6 (AID 2283107; active = hit-call score of the fitted dose curve at least 0.9, where 1 is the maximum)
Chain of human CYP2D6, CYP2D6 (gene 1565) (P10635 whole entry, looked up): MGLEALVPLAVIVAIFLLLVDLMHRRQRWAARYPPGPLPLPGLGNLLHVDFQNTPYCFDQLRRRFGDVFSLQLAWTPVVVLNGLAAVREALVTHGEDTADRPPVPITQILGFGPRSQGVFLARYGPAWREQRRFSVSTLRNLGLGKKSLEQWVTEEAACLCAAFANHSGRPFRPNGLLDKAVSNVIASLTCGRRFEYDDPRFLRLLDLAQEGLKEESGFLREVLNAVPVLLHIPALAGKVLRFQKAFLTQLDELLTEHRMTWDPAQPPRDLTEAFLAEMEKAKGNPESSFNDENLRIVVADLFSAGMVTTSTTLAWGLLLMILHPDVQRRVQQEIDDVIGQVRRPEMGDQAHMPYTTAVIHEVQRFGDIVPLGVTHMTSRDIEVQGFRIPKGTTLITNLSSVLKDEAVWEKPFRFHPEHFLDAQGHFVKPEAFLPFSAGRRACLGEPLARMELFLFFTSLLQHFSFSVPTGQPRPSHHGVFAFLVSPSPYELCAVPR
Procedure, shortened: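 Insect-cell recombinant enzyme + fluorogenic substrate, cell-free; 1 h incubation; fluorescence intensity readout. Acetonitrile = neg. ctrl/baseline. Single-point 10 uM, duplicate; follow-up concentration series.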

[10] = molecular target: human AKT serine/threonine Kinase 1 (AKT1), AKT1 (gene 207) (UniProt P31749); experiment: NVS_ENZ_hAKT1: NovaScreen (NVS) Enzymatic Assay for human AKT serine/threonine Kinase 1 (AKT1) (AID 2283138; active = hit-call score of the fitted dose curve at least 0.9, where 1 is the maximum)
Chain of human AKT serine/threonine Kinase 1 (AKT1), AKT1 (gene 207) (P31749 whole entry, looked up): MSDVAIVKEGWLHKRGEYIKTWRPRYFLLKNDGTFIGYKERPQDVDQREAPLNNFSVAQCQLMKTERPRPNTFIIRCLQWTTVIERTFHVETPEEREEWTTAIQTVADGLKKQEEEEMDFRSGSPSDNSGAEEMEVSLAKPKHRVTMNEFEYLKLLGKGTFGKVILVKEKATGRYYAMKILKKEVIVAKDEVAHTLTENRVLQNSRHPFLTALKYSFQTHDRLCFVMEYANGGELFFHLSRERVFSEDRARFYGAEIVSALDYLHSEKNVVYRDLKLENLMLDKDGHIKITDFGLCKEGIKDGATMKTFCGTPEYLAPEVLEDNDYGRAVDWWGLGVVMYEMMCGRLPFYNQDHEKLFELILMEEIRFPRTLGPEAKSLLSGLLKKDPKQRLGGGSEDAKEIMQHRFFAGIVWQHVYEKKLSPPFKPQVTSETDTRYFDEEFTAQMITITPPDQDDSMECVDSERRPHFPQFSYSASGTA
Procedure, shortened: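 Compounds were first tested in duplicate at 25 uM, and those passing a threshold such as 30% inhibition were run in concentration-response to a maximum of 50 uM. Enzyme activity was measured after 1 h by fluorescence following substrate/product mobility-shift separation.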

[11] = molecular target: human Acid Phosphatase 1 (ACP1), ACP1 (gene 52) (UniProt P24666); experiment: NVS_ENZ_hACP1: NovaScreen (NVS) Enzymatic Assay for human Acid Phosphatase 1 (ACP1) (AID 2283136; active = hit-call score of the fitted dose curve at least 0.9, where 1 is the maximum)
Chain of human Acid Phosphatase 1 (ACP1), ACP1 (gene 52) (P24666 whole entry, looked up): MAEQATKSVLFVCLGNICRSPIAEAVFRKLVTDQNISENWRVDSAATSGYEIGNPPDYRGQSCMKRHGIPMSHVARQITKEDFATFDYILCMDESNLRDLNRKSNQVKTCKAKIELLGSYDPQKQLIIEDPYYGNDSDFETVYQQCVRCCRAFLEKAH
Procedure, shortened: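 Cell-free fluorescence read-out of phosphatase activity, substrate and product separated by mobility shift, taken 1.5 h after compound addition; protein produced in Sf9. Single 25 uM duplicate screen, followed by concentration series for actives, scored as signal loss relative to DMSO.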

[12] = molecular target: human CYP2A6, CYP2A6 (gene 1548) (UniProt P11509); experiment: NVS_ADME_hCYP2A6: NovaScreen (NVS) CYP450-related Enzyme Activity (ADME) Assay for human CYP2A6 (AID 2283099; active = hit-call score of the fitted dose curve at least 0.9, where 1 is the maximum)
Chain of human CYP2A6, CYP2A6 (gene 1548) (P11509 whole entry, looked up): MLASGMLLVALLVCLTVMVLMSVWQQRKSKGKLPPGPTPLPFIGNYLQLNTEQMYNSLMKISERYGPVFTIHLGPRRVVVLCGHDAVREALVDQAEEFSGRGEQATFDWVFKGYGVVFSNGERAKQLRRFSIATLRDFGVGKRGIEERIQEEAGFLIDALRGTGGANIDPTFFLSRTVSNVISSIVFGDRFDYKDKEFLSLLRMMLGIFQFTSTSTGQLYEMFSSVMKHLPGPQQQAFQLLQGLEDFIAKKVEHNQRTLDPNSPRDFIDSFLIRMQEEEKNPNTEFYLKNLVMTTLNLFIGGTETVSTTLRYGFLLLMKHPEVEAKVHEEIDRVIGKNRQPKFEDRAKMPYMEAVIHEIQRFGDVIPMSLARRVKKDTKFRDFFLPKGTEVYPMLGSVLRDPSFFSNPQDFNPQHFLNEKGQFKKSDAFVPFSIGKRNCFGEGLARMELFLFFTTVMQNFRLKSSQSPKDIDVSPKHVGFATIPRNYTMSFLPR
Procedure, shortened: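 Fluorescent substrate turnover by recombinant CYP2A6 (insect cell source), 0.5 h read. Screen: 10 uM, duplicate; threshold hits (e.g. 30% inhibition) → singleton concentration-response, top 20 uM. Positive and negative controls on every plate.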

[13] = molecular target: human CYP2B6, CYP2B6 (gene 1555) (UniProt P20813); experiment: NVS_ADME_hCYP2B6: NovaScreen (NVS) CYP450-related Enzyme Activity (ADME) Assay for human CYP2B6 (AID 2283101; active = hit-call score of the fitted dose curve at least 0.9, where 1 is the maximum)
Chain of human CYP2B6, CYP2B6 (gene 1555) (P20813 whole entry, looked up): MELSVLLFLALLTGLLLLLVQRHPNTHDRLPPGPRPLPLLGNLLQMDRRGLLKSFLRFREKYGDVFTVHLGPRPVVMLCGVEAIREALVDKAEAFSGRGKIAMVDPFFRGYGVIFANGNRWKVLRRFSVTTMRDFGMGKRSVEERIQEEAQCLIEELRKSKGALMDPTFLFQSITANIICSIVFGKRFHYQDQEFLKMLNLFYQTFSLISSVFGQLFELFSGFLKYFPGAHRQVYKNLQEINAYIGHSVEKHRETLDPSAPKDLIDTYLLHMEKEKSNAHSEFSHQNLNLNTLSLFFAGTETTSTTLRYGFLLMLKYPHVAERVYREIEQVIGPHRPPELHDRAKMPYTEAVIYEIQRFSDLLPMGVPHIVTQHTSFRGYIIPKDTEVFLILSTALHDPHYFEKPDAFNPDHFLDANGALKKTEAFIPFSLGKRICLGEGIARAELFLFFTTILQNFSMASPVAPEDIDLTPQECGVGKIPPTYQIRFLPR
Procedure, shortened: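 Compounds were first screened in duplicate at 10 uM against recombinant enzyme, with the fluorescent product measured after 1 hour. Active compounds were retested over a concentration series. Loss of fluorescence versus acetonitrile control was scored as reduced enzyme activity.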

[14] = molecular target: Cytochrome P450 3A4 (Homo sapiens) (UniProt P08684); experiment: NVS_ADME_hCYP3A4: NovaScreen (NVS) CYP450-related Enzyme Activity (ADME) Assay for human CYP3A4 (AID 2283110; active = hit-call score of the fitted dose curve at least 0.9, where 1 is the maximum)
Chain of Cytochrome P450 3A4 (Homo sapiens) (P08684 whole entry, looked up): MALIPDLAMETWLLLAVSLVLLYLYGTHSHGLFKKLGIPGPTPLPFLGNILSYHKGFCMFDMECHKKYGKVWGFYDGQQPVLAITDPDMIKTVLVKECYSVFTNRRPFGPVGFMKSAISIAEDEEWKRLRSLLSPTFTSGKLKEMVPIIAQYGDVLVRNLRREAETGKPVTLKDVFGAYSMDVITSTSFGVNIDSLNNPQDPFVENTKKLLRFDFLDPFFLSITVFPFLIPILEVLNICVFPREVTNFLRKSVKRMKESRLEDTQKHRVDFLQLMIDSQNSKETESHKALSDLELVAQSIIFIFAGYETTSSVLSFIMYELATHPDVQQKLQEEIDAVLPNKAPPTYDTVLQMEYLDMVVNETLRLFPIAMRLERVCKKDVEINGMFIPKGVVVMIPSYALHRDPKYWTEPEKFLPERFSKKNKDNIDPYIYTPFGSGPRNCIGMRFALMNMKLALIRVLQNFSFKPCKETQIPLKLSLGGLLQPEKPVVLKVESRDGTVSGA
Procedure, shortened: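 Activity is derived from decreased fluorescence intensity relative to acetonitrile, measured 0.33 hour after dosing insect-cell-expressed CYP3A4 in a cell-free format. Screening used 10 uM in duplicate before concentration-response follow-up.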

[15] = molecular target: human Caspase 5 (CASP5), CASP5 (gene 838) (UniProt P51878); experiment: NVS_ENZ_hCASP5: NovaScreen (NVS) Enzymatic Assay for human Caspase 5 (CASP5) (AID 2283137; active = hit-call score of the fitted dose curve at least 0.9, where 1 is the maximum)
Procedure, shortened: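 Chemicals were first tested in duplicate at 25 uM against recombinant caspase 5 from E. coli. Activity was read by fluorescence intensity 2 hours after dosing. Those passing a preset inhibition threshold were retested in singleton concentration-response up to 50 uM.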

[16] = molecular target: human AKT serine/threonine Kinase 2 (AKT2), AKT2 (gene 208) (UniProt P31751); experiment: NVS_ENZ_hAKT2: NovaScreen (NVS) Enzymatic Assay for human AKT serine/threonine Kinase 2 (AKT2) (AID 2283141; active = hit-call score of the fitted dose curve at least 0.9, where 1 is the maximum)
Procedure, shortened: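 Cell-free fluorescence/electrophoretic mobility shift readout of recombinant human AKT2 activity, 1 h after chemical dosing. Duplicate primary screen at 25 uM, then singleton concentration-response up to 50 uM; loss of signal versus DMSO baseline.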

[17] = molecular target: human Caspase 8 (CASP8), CASP8 (gene 841) (UniProt Q14790); experiment: NVS_ENZ_hCASP8: NovaScreen (NVS) Enzymatic Assay for human Caspase 8 (CASP8) (AID 2283146; active = hit-call score of the fitted dose curve at least 0.9, where 1 is the maximum)
Chain of human Caspase 8 (CASP8), CASP8 (gene 841) (Q14790 whole entry, looked up): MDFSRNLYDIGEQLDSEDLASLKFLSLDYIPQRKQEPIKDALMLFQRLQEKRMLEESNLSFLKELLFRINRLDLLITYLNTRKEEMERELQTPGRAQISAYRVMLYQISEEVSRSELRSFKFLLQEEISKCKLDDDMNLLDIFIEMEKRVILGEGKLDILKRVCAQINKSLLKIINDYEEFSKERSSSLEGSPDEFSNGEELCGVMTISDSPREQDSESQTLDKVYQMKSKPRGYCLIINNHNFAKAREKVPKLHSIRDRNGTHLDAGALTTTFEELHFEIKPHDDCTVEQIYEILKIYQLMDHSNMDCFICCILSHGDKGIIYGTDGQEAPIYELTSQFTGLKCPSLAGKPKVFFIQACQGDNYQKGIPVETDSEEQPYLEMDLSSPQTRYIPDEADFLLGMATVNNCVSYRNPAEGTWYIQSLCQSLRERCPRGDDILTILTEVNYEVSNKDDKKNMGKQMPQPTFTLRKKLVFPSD
Procedure, shortened: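 The primary screen tested compounds in duplicate at a single 25 uM concentration, with actives followed up in concentration series. Activity of recombinant (E. coli) protease was measured by fluorescence 1 h post-dose, as signal loss against DMSO.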

Measured: AC50

CCCCCCCCO
inactive: [1] | [2] | [3]

COc1ccc(-n2nc(C(F)F)cc2-c2ccc(S(C)=O)cc2)cc1 (centres undefined)
inactive: [1] | [2] | [3] | [6]
active: [4] 2.09 µM | [5] 0.967 µM

CCCC(=O)OCC
inactive: [1] | [2] | [3]

C=CCCCCCCCCC(=O)O
inactive: [1] | [4] | [2] | [3] | CDK2 (gene 1017)

Cc1c(-c2cccnc2)c2ccccc2n1CCCCC(=O)O
inactive: [1] | [4] | [3] | [8]
active: [2] 20 µM | [7] 13.9 µM

O=c1[nH]c2ccc(S(=O)CCN3CCC(Cc4ccc(F)cc4)CC3)cc2o1 (centres undefined)
inactive: [1] | [4] | [2] | [3]
active: [9] 1.3 µM

CCOCCOCCOCCO
inactive: [1] | [4] | [2] | [3] | [10]

Cc1ccc(N)cc1O
active: [1] 9.99 µM | [2] 8.98 µM | [9] 3.9 µM | [5] 7.57 µM
inactive: [4] | [3] | [11] | [10] | [6]

COc1ccc2sc(C(=O)Nc3nnn[nH]3)c(OC(C)C)c2c1
active: [1] 10 µM | [4] 16.6 µM | [2] 11.9 µM | [3] 14.2 µM | CDK2 (gene 1017) 10.1 µM
inactive: [6]

Cc1ccc(O)cc1
inactive: [1] | [2] | [3]

CC(C)CC(C)(O)C#CC(C)(O)CC(C)C (centres undefined)
inactive: [1] | [4] | [2] | [3] | [10]

O=P(OC(CCl)CCl)(OC(CCl)CCl)OC(CCl)CCl
inactive: [1] | [3] | [12] | [11] | [15]
active: [2] 25.3 µM | [13] 6.54 µM | [14] 6.65 µM | [5] 6.38 µM | [8] 8.73 µM

CC(C)=CCCC(C)=CC=O
inactive: [1] | [2] | [3] | [12] | [5]

CCCCC(CC)COC(=O)c1ccc(C(=O)OCC(CC)CCCC)cc1 (centres undefined)
inactive: [1] | [2] | [3]

CC[C@H](C)C(=O)O[C@H]1C[C@@H](C)C=C2C=C[C@H](C)[C@H](CC[C@@H]3C[C@@H](O)CC(=O)O3)[C@H]21
active: [1] 21.7 µM | [2] 4.5 µM | [3] 3.95 µM
inactive: [16] | [17]
